Source: PubChem BioAssay (National Center for Advancing Translational Sciences (NCATS))
Shown is part of a subset that was picked to be rich in hits.
Pf Dd2 growth: qHTS Primary assay for Inhibitors of Plasmodium falciparum Dd2 growth in vitro. Potency, µM (highest dose often 28.9 µM), most hits filed as inhibitors. P. falciparum Dd2 growth, SYBR Green, 72 h. 4.3% of 120,000 active; active = well fitted inhibition curve with a large enough effect; note: nearly all actives have a fitted effect of over 65% in size
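Infected erythrocytes (Dd2, 0.3% parasitemia, 2.5% hematocrit final) are added to compound in RPMI-1640/Albumax II medium, grown 72 h at 37C in low oxygen, then lysed with saponin/Triton-X containing SYBR Green and read by fluorescence.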
Of the large screens only hits and unclear results are named; the others gave an inactive call; ! = not active in a repeat.

COc1ccccc1C(=O)N1CCC2CC(=O)NCCC2C1 (configuration not stated)	none
CC(C)N1CCCC2(CCN(S(=O)(=O)c3cccc(F)c3)C2)C1=O (configuration not stated)	none
Cc1oc2c(c1C(=O)N1CCN(c3ccccc3)CC1)CN(Cc1ccccc1)CC2	Pf Dd2 growth 5µM
c1ccc(Nc2cc3c(cn2)CN(Cc2cnc[nH]2)CCN3)cc1	none
Cc1cc(Br)ccc1NC(=O)Cn1cc(S(=O)(=O)N2CCN(c3ccccc3F)CC2)c2ccccc2c1=O	none
O=C(O)CCC(=O)N1CCC2(Cc3ccccc3N(C(=O)c3ccc(Cl)cc3)C2)C1 (configuration not stated)	none
COc1ccc(CN[C@H]2[C@H](O)[C@H](O)C[C@@H]2c2ccc(N3CCOCC3)nc2)cn1	none
CC1(c2cccnc2)N(Cc2ccccc2)C(=O)OC12CCN(C(=O)CN1CCOCC1)CC2 (configuration not stated)	none
O=C1C[C@H]2CC[C@@H](CN1CC(=O)N(Cc1c(F)cccc1Cl)C1CC1)N2	none
Cn1nnnc1C1CCCN(C(=O)NCc2ccccc2)C1 (configuration not stated)	none
O=C(NCc1ccco1)c1cc2n(n1)CC(c1ccc3c(c1)OCO3)OC2 (configuration not stated)	none
Cc1oc2c(c1C(=O)N1CCOCC1)CN(CCC(C)C)CC2	none
Brc1ccc(Nc2c3c(nc4nncn24)CCC3)cc1	Pf Dd2 growth 4µM
CN(C)C[C@@H]1CN(c2ccccn2)C[C@H]1NC(=O)c1ccoc1	none
COc1ccc(C(=O)NCC(=O)N2CCCCCNC(=O)CC2c2ccccc2)cn1 (configuration not stated)	none
COc1ccc(CC(=O)N2CCc3cc(OC)c(OC)cc3C2COc2ccc(F)cc2)cc1OC (configuration not stated)	Pf Dd2 growth 11µM
CCc1ccc(C(=O)N2[C@@H]3CC[C@H]2CC(NC(=O)c2cnc(C)cn2)C3)cc1 (some centres not stated)	none
COc1ccc(-c2noc(C(=O)N3CCC3)c2[C@H](C)O)cc1	none
COc1cc(CNCC2CCOCC2)ccc1OCC(O)CN(C)C1CCCCC1 (configuration not stated)	Pf Dd2 growth 12.6µM
Cc1cnc(C(=O)NC2C[C@H]3CC[C@@H](C2)N3C(=O)CCC2CCCC2)cn1 (some centres not stated)	none
CC(=O)NCCNC(=O)[C@H]1CN2CCC1C[C@@H]2Cn1cc(CN(C)Cc2ccccc2)nn1 (some centres not stated)	none
c1ccc(Nc2cc3c(cn2)CN(Cc2cccs2)CCN3)cc1	Pf Dd2 growth 7.94µM
O=C(c1cccnc1)N1CCC(Oc2cccc(F)c2)C1 (configuration not stated)	none
COCCNc1sc(S(=O)(=O)c2ccc(C)cc2)nc1S(=O)(=O)c1ccc(C)cc1	none
COc1ccc2c(c1)C1(CCN(C(=O)CCc3ccccc3)C1)C(=O)N2C (configuration not stated)	none
O=C(CC1COCCN1)N1CCC2(CCC(=O)N(CCCn3ccnc3)C2)CC1 (configuration not stated)	none
CC1=NS(=O)(=O)N(CCCN2C(=O)c3ccccc3C2=O)C=C1C(=O)O	none
O=C(c1ccc(Oc2ccccc2)cc1)N1CCNc2cnc(Nc3cccnc3)nc2C1	Pf Dd2 growth 13µM
CNC(=O)[C@@H]1C[C@H](n2cc(CN(C)C(=O)Nc3ccc(C)c(C)c3)nn2)CN1	none
Cc1ccc(CCN2CCCCC23Cc2ccccc2CN([S+](C)(=O)[O-])C3)cc1 (configuration not stated)	Pf Dd2 growth 10µM
COc1cccc(CC(=O)Nc2ccc3c(c2)CN(Cc2ccccc2OC)C(=O)C(C)O3)c1 (configuration not stated)	none
COc1cccc(S(=O)(=O)N2CCC(CC(=O)NCc3ccccc3)C2)c1 (configuration not stated)	none
CCN(C1CCOCC1)C1CN(C(=O)c2ccoc2)C1	none
O=C(c1nnc(COc2ccc(F)c(F)c2)n1-c1ccccc1)N1CCC[C@@H]1c1cccc(F)c1	none
CCC(=O)N1CCc2c(C(=O)NCc3cc(OC)ccc3OC)cccc21	none
O=C(Cc1ccccc1)N1[C@H]2CC[C@@H]1c1cnc(-c3ccccc3)nc1C2	none
COc1ccc(-c2cnc3[nH]cc(CC(=O)Nc4cccnc4)c3c2)cc1	none
COCCC(=O)N1[C@H]2CC[C@@H]1c1cnc(-c3ccccc3)nc1C2	none
COc1ccc(-c2noc(C(=O)O)c2[C@@H](C)NC(=O)Nc2cccnc2)cc1	none
C[C@]1(O)CCN(C(=O)Cc2ccc3c(c2)OCO3)C[C@@H]1O	none
Cc1ccc(Nc2c3c(nc4nncn24)CCC3)cc1C	Pf Dd2 growth 10µM
O=C(c1ccc(Cl)cc1)N1CC2(CCN(C3COC3)CC2)Cc2ccccc21	none
CC(=O)NC1(C)CCN(Cc2ccc(-c3ccccc3Oc3ccccc3)cc2)C1 (configuration not stated)	Pf Dd2 growth 7.1µM
CCOc1cc2c(cc1OCC)C(CC(=O)O)N(C(=O)Nc1ccccc1C(F)(F)F)CC2 (configuration not stated)	none
COCCn1c(CN2C(=O)COc3ccccc32)nnc1C1CC(N)C1 (configuration not stated)	none
COCCNC(=O)c1ccc2c(c1)N(C)C(CC(=O)Nc1ccc(N)nc1)CO2 (configuration not stated)	none
CN(C)S(=O)(=O)c1ccc(C(=O)N2CC(=O)Nc3ccc(Br)cc3C2c2ccc(F)cc2)cc1 (configuration not stated)	none
Cc1cnc(CCNC(=O)Nc2ccc3c(c2)OCCO3)n1Cc1ccc(F)cc1	none
O=C1CCN(C(=O)C2CCN(C(=O)CN3CCCC3=O)CC2)CCCCCCN1	none
CCN(Cc1ccccc1)c1nc2c(S(=O)(=O)c3ccccc3)nnn2c2ccc(Cl)cc12	Pf Dd2 growth 6.31µM
Cn1nc(-c2ccc3ccccc3c2)cc1[C@H]1CN2CC[C@H]1C[C@@H]2CNC(=O)Nc1ccccc1	none
COc1ccc(Cl)cc1NC(=O)N(C)CC1CCOCC1	none
O=C(Cn1ccn2nc3c(c2c1=O)CCCC3)NCc1cccs1	none
O=S(=O)(c1ccc(F)cc1)N1CCCC(Cn2c(C3CC3)nc3cccnc32)C1 (configuration not stated)	none
O=C(N[C@@H]1COCC[C@@H]1OCc1ccccc1)c1ccc2ncsc2c1	none
Cc1ccc(C(=O)N(C)CC2CCOCC2)cc1F	none
COc1ccc(C(=O)N2CC[C@H]3COC(=O)N3c3cc(F)ccc3C2)cc1	none
Cc1nc([C@@H]2CN(C(=O)C3CC3)C[C@H]2C(N)=O)n[nH]1	none
CCc1nc(C)ccc1OCC(=O)N1Cc2[nH]cnc2CC1C(=O)O (configuration not stated)	none
COc1cccc(CC(=O)Nc2ccc3c(N4CCCCC4)ncnc3c2)c1	Pf Dd2 growth 11.2µM
CC(=O)c1ccc(NC(=O)N[C@@H]2C=C(C(=O)N[C@H](C)C(N)=O)C[C@@H](O)[C@@H]2O)cc1	none
CCC[C@@H]1CN(C(=O)c2ccc(OC)o2)C[C@H]1C(=O)O	none
COc1ccc(C2(C(=O)N3C[C@@H](CO)[C@H](c4nc(C)no4)C3)CC2)cc1	none
O=C(c1ccc2c(Cl)c3c(nc2c1)CCCC3)N1CCN(c2cccc(Cl)c2)CC1	none
O=C(NC1CCCC1)N1CCC2(C1)C(=O)N(CCc1ccccc1)c1ccccc12 (configuration not stated)	Pf Dd2 growth 7.9µM!
CN(C)c1ccc(CNC(=O)c2ccc3nc(Cc4ccccc4)oc3c2)cc1	none
CC(C)N1CCN(C2CCOC3(CCN(C(=O)Nc4ccccc4)CC3)C2)CC1 (configuration not stated)	none
CC1Oc2ccc(NC(=O)Cc3ccc(F)cc3)cc2CN(Cc2ccc(Cl)cc2)C1=O (configuration not stated)	Pf Dd2 growth 10µM
CN1C(=O)C2(CCN(C(=O)C3CCCC3)CC2)c2ccccc21	none
